The panel holds about 79,000 compounds, 15% with a hit somewhere; the sample as a whole holds those more often. Cut-off read from the data, not from the text of the source: active = growth inhibition above about 70%; inactive = the rest.
Tests used:
[1] = NCI Yeast Anticancer Drug Screen. Data for the rad50 strain (AID 155);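 note: 0% = growth of vehicle-only cultures of the same strain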; conditions: S. cerevisiae rad50 strain growth inhibition; at 50.0 µM; hits give high values
Method in brief: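 Growth of the mutant yeast was measured after compound exposure and referenced to vehicle-treated cultures.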

[2] = NCI Yeast Anticancer Drug Screen. Data for the sgs1 mgt1 strain (AID 161);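 note: 0% = growth of cultures given vehicle only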; conditions: S. cerevisiae sgs1 mgt1 strain, at 50.0 µM, hits give high values
Method in brief: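 Compounds are added to genetically altered yeast, and growth is compared with cultures given vehicle alone to give percent inhibition.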

[3] = NCI Yeast Anticancer Drug Screen. Data for the cln2 rad14 strain (AID 165);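 note: 0% = growth equal to vehicle treated cultures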; conditions: S. cerevisiae cln2 rad14 strain, at 50.0 µM, hits give high values
Method in brief: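 Relative to vehicle controls, growth inhibition of compound-treated cln2 rad14 yeast was recorded.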

[4] = NCI Yeast Anticancer Drug Screen. Data for the bub3 strain (AID 167); conditions: S. cerevisiae bub3 mutant strain, at 50.0 µM, hits give high values
Method in brief: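 Whole-cell yeast assay. The mutant strain was incubated with compounds, and growth inhibition was determined by comparison with vehicle-treated cells.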

[5] = NCI Yeast Anticancer Drug Screen. Data for the mlh1 rad18 strain (AID 175); conditions: S. cerevisiae mlh1 rad18 strain growth inhibition; at 50.0 µM; hits give high values
Method in brief: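 Test agents were incubated with a yeast strain of defined genotype (DNA damage repair defect). Inhibition of growth was derived by comparison with vehicle-exposed cultures.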

Measured: growth inhibition

NC(=O)N/N=C\c1ccco1
inactive: [1] 26.1% | [2] -13.3% | [3] -11.4% | [4] -14.3% | [5] 13.1%

CC(=O)Cc1ccc(-c2ccccc2)cc1
inactive: [1] 18.4% | [2] 8.3% | [3] -25.4% | [4] 10.3% | [5] 24.6%

O=C(O)/C=C/C(=O)NCc1ccccc1
inactive: [1] 34.6% | [2] 48% | [3] 1.4% | [4] 44.4% | [5] 26.7%

CCOC(=O)c1cc(/C=C/c2cccc(Cl)c2)on1
inactive: [1] 57.2% | [2] 25.9% | [3] 26.1% | [4] 8.1% | [5] 47.4%

OCc1cccc2ccccc12
inactive: [1] 27.6% | [2] 13.9% | [3] -27.4% | [4] 3.6% | [5] 24.5%

Cc1cc(O)ccc1O
inactive: [1] 31% | [2] 7% | [3] -5.05% | [4] 3.5% | [5] 42.3%

Nc1ccccc1SC(CC(=O)c1ccccc1)c1c(Cl)cccc1Cl (stereo not given)
inactive: [1] -11.5% | [2] 2.1% | [3] 1.75% | [4] 2.85% | [5] 16.7%

Cc1cc(C(O)(c2ccc(Nc3ccccc3)cc2)c2ccc(Nc3ccc(S(=O)(=O)O)cc3)cc2)ccc1N (stereo not given)
inactive: [1] -44.5% | [2] -9.6% | [4] -36.6% | [5] -34.6%

NCCCN
inactive: [1] 8.9% | [2] -11.1% | [3] -5.9% | [4] 3.6%

Cc1ccc(N)cc1[N+](=O)[O-]
inactive: [1] 11.8% | [2] 6.2% | [3] 18.2% | [4] 15.4%

O=C1OC[C@H]2[C@H](c3ccc(O)c(O)c3)c3cc(O)c(O)cc3C[C@H]12
inactive: [1] 24.9% | [2] 23.9% | [3] 15.8% | [4] 23.7% | [5] 10.9%

CCOC(=O)c1ccc(Nc2sc(C(=O)c3cccc([N+](=O)[O-])c3)c(N)c2C#N)cc1
inactive: [1] -9.95% | [2] -0.95% | [3] 5.75% | [5] 0.55%

O=C(Cc1nc2ccc([N+](=O)[O-])cc2nc1CC(=O)c1ccccc1)c1ccccc1
inactive: [1] -2.4% | [3] 2.75% | [4] 13.2%

COc1cc(CN)ccc1O
inactive: [1] 1.65% | [2] -8.75% | [3] 10.7% | [5] 12.2%

C/C(=N\O)C1(O)CCCCC1
inactive: [1] 28.9% | [2] 8% | [3] 13.7% | [4] 7.45% | [5] 15.8%

CC(=O)N(C)c1ccc([N+](=O)[O-])cc1
inactive: [1] 21.8% | [2] 21.2% | [4] 24.4%

COc1ccccc1N1CCN(C(=S)Nc2ccccc2)CC1
inactive: [1] 32.3% | [2] 0.8% | [3] -1.05% | [4] -2.7% | [5] 15.3%

CN1C(=O)CN2CCc3ccccc3C2c2cc(Cl)ccc21 (stereo not given)
inactive: [1] 33.3% | [2] 47.6% | [3] 22.1% | [5] 42.1%

CC1=NN(c2ccccc2)C(=O)/C1=C\N1CC(=O)NC1=S
inactive: [1] -50.9% | [2] -11.3% | [3] 5.45% | [4] -49% | [5] -30.4%

C=CCCCCCCCCCOC(C)=O
inactive: [1] -14.3% | [2] -20.4% | [3] -9.5% | [4] -2.8% | [5] 8.25%

C1CNC(C2=NCCN2)=N1
inactive: [1] -4.85% | [2] -24.5% | [3] -26.1% | [4] -31.8% | [5] -7.25%

C[N+](C)(C)C(=O)c1ccccc1
inactive: [1] 21.6% | [3] 11.1% | [4] -1.15% | [5] 46.6%

CC1(C)S(=O)(=O)OCCOS1(=O)=O
inactive: [1] -25.4% | [2] 6.75% | [3] -20.5% | [4] 7.35% | [5] 0.15%

CC(C)C1CCCCC1O (stereo not given)
inactive: [1] -9.15% | [2] -11.5% | [4] -1.4% | [5] 6.8%

Nc1ccc(N=Nc2ccc(S(=O)(=O)O)cc2)c2ccccc12
inactive: [1] -0.3% | [2] -22.4% | [3] -25.9% | [5] 9.05%

CN(C)Cc1cc(C(C)(C)CC(C)(C)C)ccc1O
inactive: [1] 38.2% | [2] 6.3% | [3] -43.9% | [4] 17.1% | [5] 42.5%

CC1(C(N)=O)CCC(C(=O)O)C1(C)C (stereo not given)
inactive: [1] 10.3% | [2] 14.4% | [3] -29.9% | [4] -3.45% | [5] 8.15%

COc1ccc(OC)c(/C=C2\CCc3ccccc3C2=O)c1
inactive: [1] 17.4% | [2] 27.5% | [3] 7.4% | [4] 47.7%

CC(=O)OC1CC2C(C)(C)OC3CC(=O)OCC32C2CCC3(C)C(=CCC3c3ccoc3)C12C (stereo not given)
inactive: [1] 6.45% | [2] -26.6% | [3] 17.8% | [4] -10.3% | [5] 1.1%

Cc1ccc(/C=C2\SC(=S)N(c3ccc(F)cc3)C2=O)o1
inactive: [1] 14.7% | [3] 17.4% | [4] 15.8% | [5] 23.9%

c1ccc2c(N3CCCCC3)ncnc2c1
inactive: [1] 0.85% | [2] -4.65% | [3] 4.8% | [4] 2.15% | [5] -3%

CCC/C=C(\C)C(C)(C#N)C(=O)OCC (stereo not given)
inactive: [1] 3.1% | [2] 10.8% | [3] -1.35% | [4] -17.7% | [5] -29.9%

O=C(Nc1cccc(NC(=O)Nc2cc(C(F)(F)F)ccc2Cl)c1)Nc1cc(C(F)(F)F)ccc1Cl
inactive: [1] 18.8% | [2] 9.55% | [3] 19.4% | [4] 14.9% | [5] 11.7%

CSc1[nH]c(=O)ncc1F
inactive: [1] 4.15% | [2] 3.2% | [3] -4.15% | [4] -2.3% | [5] -7.45%

From PubChem BioAssay (NCI)
